# Experimental data from PubChem BioAssay (NCATS).
# “And” between values parts separate entries of the source, which are not always exact repeats. Equal values may be shown once. Inconclusive results are not listed. The source made the active and inactive calls. Unless noted, the rule behind the calls is not given here.
# Assays:
# [1] = qHTS Assay for Identifying Gametocytocidal Compounds (AID 743244; active = well fitted curve in the direction sought with a large enough effect; an effect the other way counts as inactive or inconclusive; note: potency is the fitted concentration of half-maximal effect;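 for max response: % is set by controls: 0 for no effect and ±100 for the full control effect; actives lower the fluorescent signal which means gametocytes are killed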); conditions: P. falciparum 3D7 stage III-V gametocytes, alamarBlue, 72 h; max response: stronger effect = lower value
# How it was run: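 P. falciparum 3D7 stage III–V gametocytes (20,000 cells/well) were exposed to compounds for 72 h at 37 °C, 5% CO2. AlamarBlue was then added for 24 h; decreased resorufin fluorescence (Ex 525/Em 598 nm) indicated loss of viability.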
# [2] = qHTS assay for cell viability of HEK293 cells (AID 743288; active = well fitted curve in the direction sought with a large enough effect; an effect the other way counts as inactive or inconclusive; note: % is set by controls: 0 for no effect and ±100 for the full control effect; nearly all actives have a fitted effect of over 50% in size); conditions: ATP luminescence (CellTiter-Glo), 18 h; max response: stronger effect = lower value
# How it was run: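 The Tox21 protocol used parental HEK293 cells treated for 18 h at 37 C with compounds delivered by pintool; ATP-coupled luminescence after 30 min at room temperature gave viability.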
# [3] = qHTS assay for cell viability of the p53RE-bla HCT-116 cell line (AID 743292; active = well fitted curve in the direction sought with a large enough effect; an effect the other way counts as inactive or inconclusive; note: % is set by controls: 0 for no effect and ±100 for the full control effect; nearly all actives have a fitted effect of over 55% in size); conditions: p53RE-bla HCT-116 viability, ATP luminescence, 16 h; series mostly up to 95 µM
# How it was run: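 ATP-based luminescence, 16 h compound exposure at 37 C, p53RE-bla HCT-116 cells at 4,000/well.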
# [4] = target: Hexokinase-4 (Homo sapiens) + Glucokinase regulatory protein (Homo sapiens) (UniProt P35557+Q14397); assay: qHTS assay for inhibitors of recombinant human GCK-GKRP interaction: HTRF assay (AID 743207; active = well fitted curve in the direction sought with a large enough effect; an effect the other way counts as inactive or inconclusive;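 note: 0% = DMSO with GCK present and -100% = DMSO wells lacking GCK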); conditions: recombinant GCK-GKRP HTRF binding, 60 min; series mostly up to 57.5 µM
# How it was run: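 Steps: dispense GCK–GKRP complex (5 nM each, GST- and FLAG-tagged) with 2 uM S6P; pin in compounds; add XL665/Eu-cryptate-labelled antibodies; incubate 60 min at room temperature; read time-resolved FRET at 665 and 615 nm.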
# [5] = qHTS profiling of the MIPE4 collection as inhibitors of Plasmodium falciparum (3D7) proliferation (AID 743344);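 note: scaled between DMSO vehicle wells and 0.29 µM artemisinin as full inhibition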; conditions: P. falciparum 3D7 in erythrocytes, SYBR Green DNA fluorescence, 72 h; at 28.5 µM (top of the series)
# How it was run: (§1)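 Erythrocytes infected with P. falciparum (0.3% parasitemia, 2.5% hematocrit) incubated with compounds 72 h at 37 C, 5% CO2. Lysis with saponin/Triton buffer containing SYBR Green I, overnight at room temperature in the dark; DNA fluorescence (485/535 nm) normalised to 0.29 uM artemisinin and DMSO.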
# [6] = qHTS profiling of the MIPE4 collection as inhibitors of Plasmodium falciparum (DD2) proliferation (AID 743345); conditions: P. falciparum Dd2 in erythrocytes, SYBR Green DNA, 72 h; at 28.5 µM (top of the series) unless noted
# How it was run: as §1
# [7] = qHTS profiling of the MIPE4 collection as inhibitors of Plasmodium falciparum (DD2) proliferation (Rep 2) (AID 743346); conditions: P. falciparum Dd2 in erythrocytes, SYBR Green DNA, 72 h; at 28.5 µM (top of the series)
# How it was run: as §1
# [8] = qHTS profiling for inhibitors of Plasmodium falciparum (3D7) proliferation (AID 743322);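 note: infected erythrocytes exposed to compound for 72 h before lysis; 100% = DMSO vehicle wells and 0% = 0.29 µM artemisinin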; conditions: P. falciparum 3D7 proliferation; at 28.7 µM (top of the series) unless noted
# How it was run: as §1
# [9] = qHTS profiling for inhibitors of Plasmodium falciparum (DD2) proliferation (AID 743323); conditions: lower = more inhibition; at 28.7 µM (top of the series) unless noted
# How it was run: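 1536-well qHTS; infected RBCs 0.3% parasitemia/2.5% Hct final; cpd 72 h 37 C 5% CO2; lysis buffer + SYBR Green I, o/n RT dark; FI 485/535; norm. to 0.29 uM artemisinin and DMSO, plate-stack corrected.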
# [10] = qHTS profiling for inhibitors of Plasmodium falciparum (HB3) proliferation (AID 743324; active = well fitted curve in the direction sought with a large enough effect; an effect the other way counts as inactive or inconclusive;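 note: 100% = DMSO vehicle wells and 0% = artemisinin-treated control wells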); conditions: Plasmodium falciparum HB3 blood-stage proliferation; at 28.7 µM (top of the series) unless noted
# How it was run: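 P. falciparum HB3 grown in erythrocytes (0.3% parasitemia, 2.5% hematocrit final) with compound for 72 h at 37 C, 5% CO2. Parasite DNA detected by SYBR Green after saponin/triton lysis overnight; normalized to 0.29 uM artemisinin and DMSO.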
# Chain of Hexokinase-4 (Homo sapiens) + Glucokinase regulatory protein (Homo sapiens) (P35557 whole entry, looked up): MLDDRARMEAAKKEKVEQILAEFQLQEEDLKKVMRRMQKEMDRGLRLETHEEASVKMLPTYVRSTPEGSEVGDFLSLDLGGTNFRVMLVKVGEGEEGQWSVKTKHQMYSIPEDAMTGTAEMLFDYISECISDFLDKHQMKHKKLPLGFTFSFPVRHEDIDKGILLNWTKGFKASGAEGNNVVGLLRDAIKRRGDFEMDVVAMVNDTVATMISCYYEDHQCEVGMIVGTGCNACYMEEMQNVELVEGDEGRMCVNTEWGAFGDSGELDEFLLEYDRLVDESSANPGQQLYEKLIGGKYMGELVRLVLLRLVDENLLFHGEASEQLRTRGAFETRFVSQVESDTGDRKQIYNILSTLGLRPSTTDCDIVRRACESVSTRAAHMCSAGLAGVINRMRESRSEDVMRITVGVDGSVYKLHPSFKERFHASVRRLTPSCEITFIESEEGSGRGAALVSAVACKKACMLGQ
# Chain of Hexokinase-4 (Homo sapiens) + Glucokinase regulatory protein (Homo sapiens) (Q14397 whole entry, looked up): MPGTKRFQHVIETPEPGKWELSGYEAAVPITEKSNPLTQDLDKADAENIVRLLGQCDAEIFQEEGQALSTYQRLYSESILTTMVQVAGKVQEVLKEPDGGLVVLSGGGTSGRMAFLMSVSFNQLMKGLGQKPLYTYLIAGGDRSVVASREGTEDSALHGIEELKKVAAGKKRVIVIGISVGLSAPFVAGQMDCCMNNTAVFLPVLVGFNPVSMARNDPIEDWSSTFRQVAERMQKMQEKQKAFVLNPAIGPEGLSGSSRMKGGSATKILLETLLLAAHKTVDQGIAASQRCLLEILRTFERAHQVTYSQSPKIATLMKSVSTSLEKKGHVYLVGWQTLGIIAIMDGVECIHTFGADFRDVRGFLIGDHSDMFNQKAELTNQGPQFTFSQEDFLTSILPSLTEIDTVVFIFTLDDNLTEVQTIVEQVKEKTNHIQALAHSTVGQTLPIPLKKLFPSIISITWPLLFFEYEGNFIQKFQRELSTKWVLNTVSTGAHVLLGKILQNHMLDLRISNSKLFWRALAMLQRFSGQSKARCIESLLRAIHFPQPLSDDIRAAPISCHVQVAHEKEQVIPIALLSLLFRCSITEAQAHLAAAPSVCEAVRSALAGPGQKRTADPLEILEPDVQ
structure (smiles),measurement,setting,value
Cc1ccc(Cl)c(O)c1,max response,[1],-0.773% (inactive)
Nc1ccc(Cl)cc1,max response,[1],4.15% (inactive)
same,max response,[2],-6.22% (inactive)
same,Potency,[3],inactive
Cc1nc2cnc3ccc(C#Cc4cccnc4)cc3c2n1-c1ccc(C(C)(C)C#N)cc1,Potency,[1],5.9 µM (active)
COC(C)(C)CCCC(C)C/C=C/C(C)=C/C(=O)OC(C)C (centres undefined),max response,[1],-9.95% (inactive)
same,max response,[2],-16.1% (inactive) and -28.4% (inactive)
same,Potency,[3],inactive
Oc1ccc2c3c1O[C@H]1[C@@H](O)C=C[C@H]4[C@@H](C2)NCC[C@@]341,max response,[1],4.91% (inactive)
CC[C@@H](C(N)=O)N1CCCC1=O,outcome,[4],inactive
same,"parasite growth, % of DMSO control",[5],69.9%
same,"parasite growth remaining, % of DMSO control (lower = more inhibition)",[6],90.5%
same,"parasite growth, % of control (lower = inhibition)",[7],46.9%
O=[N+]([O-])c1ccc([As](=O)(O)O)cc1,Potency,[1],10 µM (active)
CN1CC[C@@H](c2c(O)cc(O)c3c(=O)cc(-c4ccccc4Cl)oc23)[C@@H](O)C1,max response,[1],13.4% (inactive)
CC(=O)Nc1ccc(OC[C@](C)(O)C(=O)Nc2ccc([N+](=O)[O-])c(C(F)(F)F)c2)cc1,remaining parasite growth % (stronger effect = lower value),[8],102%
same,"activity, percent of control",[9],97.8%
same,"remaining proliferation (% of control), lower = more inhibition",[10],71.3%
C=CCON=C(C[C@H]1O[C@@H]2O[C@]3(C)CC[C@@H]4[C@H](C)CC[C@@H]([C@H]1C)[C@@]24OO3)[C@H]1O[C@@H]2O[C@]3(C)CC[C@H]4[C@H](C)CC[C@@H]([C@@H]1C)[C@@]24OO3,remaining parasite growth % (stronger effect = lower value),[8],-1.46%
same,"activity, percent of control",[9],0.0103%
same,"remaining proliferation (% of control), lower = more inhibition",[10],0.0213%
O=C(N[C@@H](COc1ccc2[nH]c(=O)[nH]c2c1)c1ccccc1)c1cccn(Cc2ccc(F)c(F)c2)c1=O,"parasite growth, % of DMSO control",[5],50.5%
same,"parasite growth remaining, % of DMSO control (lower = more inhibition)",[6],85.6%
same,"parasite growth, % of control (lower = inhibition)",[7],75.9%
CC1CC(C)C(=O)C(C(O)CC2CC(=O)NC(=O)C2)C1 (centres undefined),remaining parasite growth % (stronger effect = lower value),[8],0.131% [at 57.5 µM]
same,"activity, percent of control",[9],0.244% [at 57.5 µM]
same,"remaining proliferation (% of control), lower = more inhibition",[10],-0.376% [at 57.5 µM]
CCC(=O)OC1CCC2C3CCC4=CC(=O)CC[C@@]4(C)C3CC[C@]12C (some centres undefined),"parasite growth, % of DMSO control",[5],89.9%
same,"parasite growth remaining, % of DMSO control (lower = more inhibition)",[6],96.4%
same,"parasite growth, % of control (lower = inhibition)",[7],125%
C[C@@]12OC(=O)[C@]1([C@@H](O)[C@@H]1C=CCCC1)NC(=O)[C@H]2CCCl,"parasite growth, % of DMSO control",[5],4.78%
same,"parasite growth remaining, % of DMSO control (lower = more inhibition)",[6],7.57%
same,"parasite growth, % of control (lower = inhibition)",[7],10.7%
Cc1c(C(=O)c2cccc3ccccc23)c2cccc3c2n1[C@H](CN1CCOCC1)CO3,"parasite growth, % of DMSO control",[5],15.4%
same,"parasite growth remaining, % of DMSO control (lower = more inhibition)",[6],47.9%
same,"parasite growth, % of control (lower = inhibition)",[7],48.7%
COc1ccc2c(c1)[C@]13CCCCC1C(C2)N(C)CC3 (some centres undefined),"parasite growth, % of DMSO control",[5],92.5%
same,"parasite growth remaining, % of DMSO control (lower = more inhibition)",[6],85.3%
same,"parasite growth, % of control (lower = inhibition)",[7],52.9%
C1=CCOCc2cc(ccc2OCCN2CCCC2)Nc2nccc(n2)-c2cccc(c2)OCC1,remaining parasite growth % (stronger effect = lower value),[8],105%
same,"activity, percent of control",[9],107%
same,"remaining proliferation (% of control), lower = more inhibition",[10],115%
CC[C@H](CO)Nc1nc(NCc2ccccc2)c2ncn(C(C)C)c2n1,remaining parasite growth % (stronger effect = lower value),[8],61.3%
same,"activity, percent of control",[9],50.4%
same,"parasite growth remaining, % of DMSO control (lower = more inhibition)",[6],67.6%
same,"parasite growth, % of control (lower = inhibition)",[7],48%
C=C[C@@H]1CN2CCC1C[C@H]2[C@H](O)c1ccnc2ccccc12 (some centres undefined),"parasite growth, % of DMSO control",[5],26.8%
same,"parasite growth remaining, % of DMSO control (lower = more inhibition)",[6],10.8%
same,"parasite growth, % of control (lower = inhibition)",[7],46.5%
CN(C)NC(=O)CCC(=O)O,Potency,[3],inactive
same,"parasite growth, % of DMSO control",[5],91.1%
same,"parasite growth remaining, % of DMSO control (lower = more inhibition)",[6],101%
same,"parasite growth, % of control (lower = inhibition)",[7],141%
O=C(O)c1ccc(O)c2ncc(N3CCOCC3)cc12,"activity, percent of control",[9],35.5%
same,"remaining proliferation (% of control), lower = more inhibition",[10],35.5%
same,"parasite growth remaining, % of DMSO control (lower = more inhibition)",[6],37%
C[C@H]1CCCC=CC2C[C@H](O)C[C@@H]2[C@H](O)C=CC(=O)O1 (some centres undefined),"parasite growth, % of DMSO control",[5],4.99%
same,"parasite growth remaining, % of DMSO control (lower = more inhibition)",[6],9.17%
same,"parasite growth, % of control (lower = inhibition)",[7],9.15%
CCCCN1CCC(CNC(=O)c2c3n(c4ccccc24)CCCO3)CC1,remaining parasite growth % (stronger effect = lower value),[8],91.7%
same,"activity, percent of control",[9],54.7%
same,"remaining proliferation (% of control), lower = more inhibition",[10],74.4%
same,"parasite growth remaining, % of DMSO control (lower = more inhibition)",[6],56.2%
same,"parasite growth, % of control (lower = inhibition)",[7],38.7%
O=C1CCC[C@@H]2[C@H]3CCCN4CCC[C@@H](CN12)[C@@H]34,"parasite growth, % of DMSO control",[5],91.5%
same,"parasite growth remaining, % of DMSO control (lower = more inhibition)",[6],97.9%
same,"parasite growth, % of control (lower = inhibition)",[7],95.1%
Cc1c(C(=O)Nc2cccc(C(F)(F)F)c2)cc(-c2ccccc2)n1CCCN1CCOCC1,remaining parasite growth % (stronger effect = lower value),[8],8.32%
same,"activity, percent of control",[9],17.4%
same,"remaining proliferation (% of control), lower = more inhibition",[10],9.01%
same,"parasite growth, % of DMSO control",[5],19.9%
same,"parasite growth remaining, % of DMSO control (lower = more inhibition)",[6],69.6%
same,"parasite growth, % of control (lower = inhibition)",[7],16.5%
O=C(O)CCCOc1ccc(Cl)cc1Cl,Potency,[3],inactive
Cc1nc(-c2ccc(-c3ccc(C(=O)N4CCc5cc6c(cc54)C4(CCN(C)CC4)CO6)cc3)c(C)c2)no1,remaining parasite growth % (stronger effect = lower value),[8],36.2%
same,"activity, percent of control",[9],63.3%
same,"remaining proliferation (% of control), lower = more inhibition",[10],17.2%
same,"parasite growth, % of DMSO control",[5],76%
same,"parasite growth remaining, % of DMSO control (lower = more inhibition)",[6],101%
same,"parasite growth, % of control (lower = inhibition)",[7],77.5%
O=C(O)c1cc(Oc2ccc(C(F)(F)F)cc2Cl)ccc1[N+](=O)[O-],Potency,[3],inactive
O=C(O)COc1nc(Cl)c(Cl)cc1Cl,Potency,[3],inactive
CC(C)[C@]12O[C@H]1[C@@H]1O[C@]13[C@]1(O[C@H]1C[C@H]1C4=C(CC[C@@]13C)C(=O)OC4)[C@@H]2O,remaining parasite growth % (stronger effect = lower value),[8],103%
same,"activity, percent of control",[9],96.4%
same,"remaining proliferation (% of control), lower = more inhibition",[10],95.4%
c1ccc2c(CN3CCNCC3)cccc2c1,"parasite growth, % of DMSO control",[5],85.3%
same,"parasite growth remaining, % of DMSO control (lower = more inhibition)",[6],53.1%
same,"parasite growth, % of control (lower = inhibition)",[7],43.2%
CC[C@H]1C=CC=CC[C@@H](C)[C@H](O)[C@@](C)(O)C(=O)[C@@H](C)[C@H](O)[C@@H](C)C(=O)[C@@H](C)[C@H](O)[C@@H](C)C=CC(=O)O[C@@H]2[C@@H](C)[C@H](CC1)O[C@]1(CC[C@H](C)[C@H](C[C@@H](C)O)O1)[C@H]2C,"parasite growth, % of DMSO control",[5],16.9%
same,"parasite growth remaining, % of DMSO control (lower = more inhibition)",[6],6.38%
same,"parasite growth, % of control (lower = inhibition)",[7],20.2%
C[C@]12CC[C@H](O)CC1=CC[C@H]1[C@H]3CCC(=O)[C@@]3(C)CC[C@@H]12,"parasite growth, % of DMSO control",[5],72.2%
same,"parasite growth remaining, % of DMSO control (lower = more inhibition)",[6],97.4%
same,"parasite growth, % of control (lower = inhibition)",[7],108%
